In PMC8384837, “Expanding the binding specificity for RNA recognition by a PUF domain” one finds binding signal data, which are given here for 9 sequences.

What all share (test): yeast three-hybrid, YBZ-1, SC-Leu-His + 0.5 mM 3-AT, 4 days
What all share (conditions): tags: N-Gal4 AD-HA kept; label: inside an RPR1-promoter hybrid RNA with tandem MS2 sites; ssRNA

One assay addresses PUM1 PUF domain R3-GWM (Homo sapiens, UniProt Q14671 828-1176, C935G;R936W;Q939M). The method in brief: (§1)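 Matching RNA elements and Pumilio-1 PUF domain libraries, randomized at the three base-contacting residues of every repeat, were co-expressed from a centromeric plasmid in strain YBZ-1 (LexA–MS2 coat fusion, HIS3 reporter). The repeat regions were PCR-amplified and Illumina-sequenced from cells grown four days on SC-Leu (input) or SC-Leu-His + 0.5 mM 3-AT (selection). The interaction score is the log change in variant frequency from input to selection. It is computed in log2, with a pseudocount of 1 for absent variants.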

Another assay deals with PUM1 PUF domain R8-SWF (Homo sapiens, UniProt Q14671 828-1176, N1122S;Y1123W;Q1126F). The method in brief: as §1
In another assay the target is PUM1 PUF domain R5-SIC (Homo sapiens, UniProt Q14671 828-1176, C1007S;R1008I;Q1011C). The method in brief:
as §1

The next assay concerns the target T1, PUM1 PUF domain R6-VWG (Homo sapiens, UniProt Q14671 828-1176, N1043V;Y1044W;Q1047G).
T1 sequence: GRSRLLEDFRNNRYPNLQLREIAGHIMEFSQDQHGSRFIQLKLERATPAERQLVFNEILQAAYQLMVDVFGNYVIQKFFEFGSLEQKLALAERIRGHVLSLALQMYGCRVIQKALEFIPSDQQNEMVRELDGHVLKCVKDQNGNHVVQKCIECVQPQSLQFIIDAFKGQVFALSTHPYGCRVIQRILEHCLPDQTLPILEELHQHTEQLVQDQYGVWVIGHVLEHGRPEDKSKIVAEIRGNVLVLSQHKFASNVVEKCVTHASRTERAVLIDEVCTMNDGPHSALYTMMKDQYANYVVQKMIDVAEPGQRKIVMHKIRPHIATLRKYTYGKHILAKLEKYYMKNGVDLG
The method in brief: as §1

In a further assay the target is T2, PUM1 PUF domain R6-TFM (Homo sapiens, UniProt Q14671 828-1176, N1043T;Y1044F;Q1047M).
T2 sequence: T1 sequence with V216T, W217F, G220M
An outline of the steps: as §1

The target of a further assay is PUM1 PUF domain R4-SFP (Homo sapiens, UniProt Q14671 828-1176, N971S;H972F;Q975P). An outline of the steps:
as §1

For another assay, the target named is PUM1 PUF domain R4-CRR (Homo sapiens, UniProt Q14671 828-1176, N971C;H972R;Q975R). An outline of the steps: as §1
For a further assay, the target named is PUM1 PUF domain R3-RVM (Homo sapiens, UniProt Q14671 828-1176, C935R;R936V;Q939M). The method in brief:
as §1

The target in another assay is PUM1 PUF domain R5-NSR (Homo sapiens, UniProt Q14671 828-1176, C1007N;R1008S;Q1011R). An outline of the steps:
as §1

Residue numbers refer to the chain shown, from its start.

As for “GGCUAGAACUAGUGGAUCCCCCGGCGCCCGGCGGCUCGAGCCCGGGUAAGUGUAAGUAGUCUGCAUGCCGCCGGGCGCCAUGCCUGCAGGUCGACUCUAGAAAACAUG”, in the assay with PUM1 PUF domain R3-GWM, the binding signal was 1.14 log2 enrichment (interaction score).

Turning to “GGCUAGAACUAGUGGAUCCCCCGGCGCCCGGCGGCUCGAGCCCGGGUAAGUGUAAAUAGUCUGCAUGCCGCCGGGCGCCAUGCCUGCAGGUCGACUCUAGAAAACAUG”, the binding signal is 2.49 log2 enrichment (interaction score) with PUM1 PUF domain R3-GWM, 2.33 log2 enrichment (interaction score) with PUM1 PUF domain R8-SWF, 3.43 log2 enrichment (interaction score) with PUM1 PUF domain R5-SIC and 2.67 log2 enrichment (interaction score) with PUM1 PUF domain R6-VWG.

Take “GGCUAGAACUAGUGGAUCCCCCGGCGCCCGGCGGCUCGAGCCCGGGUAAGUGAAAAUAGUCUGCAUGCCGCCGGGCGCCAUGCCUGCAGGUCGACUCUAGAAAACAUG”: the binding signal in the assay with PUM1 PUF domain R6-TFM was 2.84 log2 enrichment (interaction score); with PUM1 PUF domain R6-VWG it was 6.85 log2 enrichment (interaction score).

Consider “GGCUAGAACUAGUGGAUCCCCCGGCGCCCGGCGGCUCGAGCCCGGGUAAGUGUAUAUAGUCUGCAUGCCGCCGGGCGCCAUGCCUGCAGGUCGACUCUAGAAAACAUG”, for which, in the assay with PUM1 PUF domain R4-SFP, the binding signal was 7.15 log2 enrichment (interaction score).

On to “GGCUAGAACUAGUGGAUCCCCCGGCGCCCGGCGGCUCGAGCCCGGGUAAGUGUACAUAGUCUGCAUGCCGCCGGGCGCCAUGCCUGCAGGUCGACUCUAGAAAACAUG”, for which the binding signal with PUM1 PUF domain R4-SFP was 6.2 log2 enrichment (interaction score); in the assay with PUM1 PUF domain R4-CRR, 3.13 log2 enrichment (interaction score).

In the case of “GGCUAGAACUAGUGGAUCCCCCGGCGCCCGGCGGCUCGAGCCCGGGUAAGCGUAAAUAGUCUGCAUGCCGCCGGGCGCCAUGCCUGCAGGUCGACUCUAGAAAACAUG”, the binding signal with PUM1 PUF domain R8-SWF is 1.73 log2 enrichment (interaction score).

For “GGCUAGAACUAGUGGAUCCCCCGGCGCCCGGCGGCUCGAGCCCGGGUAAGUGUAAUUAGUCUGCAUGCCGCCGGGCGCCAUGCCUGCAGGUCGACUCUAGAAAACAUG”, the binding signal with PUM1 PUF domain R3-RVM was 2.43 log2 enrichment (interaction score).

With “GGCUAGAACUAGUGGAUCCCCCGGCGCCCGGCGGCUCGAGCCCGGGUAAGUGUCAAUAGUCUGCAUGCCGCCGGGCGCCAUGCCUGCAGGUCGACUCUAGAAAACAUG”, in the assay with PUM1 PUF domain R5-NSR, the binding signal is 4.06 log2 enrichment (interaction score).

On to “GGCUAGAACUAGUGGAUCCCCCGGCGCCCGGCGGCUCGAGCCCGGGUAAGUGUUAAUAGUCUGCAUGCCGCCGGGCGCCAUGCCUGCAGGUCGACUCUAGAAAACAUG”, for which, in the assay with PUM1 PUF domain R5-NSR, the binding signal is 4.06 log2 enrichment (interaction score).
